We go through 38 compounds from PubChem BioAssay (NCI).

About 79,000 compounds went through this panel and 15% of them were active in at least one assay; those are over-represented in the sample as a whole. Unmarked numbers belong to inactive results. The source made the active and inactive calls. Cut-off read from the data, not from the text of the source: active = growth inhibition above about 70%; inactive = the rest.

The nature of experiment [1]: NCI Yeast Anticancer Drug Screen. Data for the rad50 strain (AID 155).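 Note: 0% = growth of vehicle-only cultures of the same strain.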 Conditions: S. cerevisiae rad50 strain growth inhibition; at 50.0 µM; active compounds read high. The gist of the method:
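Readout: growth inhibition relative to vehicle-treated cultures. Compound exposure was carried out in a genetically defined yeast strain deficient in DNA damage repair.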

Experiment [2] in a line: NCI Yeast Anticancer Drug Screen. Data for the mec2-1 strain (AID 157). Conditions: S. cerevisiae mec2-1 strain, at 50.0 µM, active compounds read high. The gist of the method:
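Readout is yeast growth inhibition, normalised to vehicle-treated controls, in the mec2-1 strain exposed to compound.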

The nature of experiment [3]: NCI Yeast Anticancer Drug Screen. Data for the sgs1 mgt1 strain (AID 161).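 Note: 0% = growth of cultures given vehicle only.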 Conditions: S. cerevisiae sgs1 mgt1 strain, at 50.0 µM, active compounds read high. The essentials: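 Growth of a repair-deficient yeast mutant was monitored after compound treatment and expressed as inhibition relative to vehicle-treated cultures.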
A short description of experiment [4]: NCI Yeast Anticancer Drug Screen. Data for the cln2 rad14 strain (AID 165).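 Note: 0% = growth equal to vehicle treated cultures.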 Conditions: S. cerevisiae cln2 rad14 strain, at 50.0 µM, active compounds read high. The essentials: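 Relative to vehicle controls, growth inhibition of compound-treated cln2 rad14 yeast was recorded.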
Experiment [5] can be described thus: NCI Yeast Anticancer Drug Screen. Data for the bub3 strain (AID 167). Conditions: S. cerevisiae bub3 mutant strain, at 50.0 µM, active compounds read high. The essentials:
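Readout: yeast growth inhibition, expressed relative to vehicle-only wells. The test organism is a mutant strain from a panel with lesions in DNA repair or checkpoint genes.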

Experiment [6] is described as follows: NCI Yeast Anticancer Drug Screen. Data for the mlh1 rad18 strain (AID 175). Conditions: S. cerevisiae mlh1 rad18 strain growth inhibition; at 50.0 µM; active compounds read high. The gist of the method:
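Test agents were incubated with a yeast strain of defined genotype (DNA damage repair defect). Inhibition of growth was derived by comparison with vehicle-exposed cultures.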

`COS(=O)(=O)c1ccc(C)cc1`: the growth inhibition in experiment [1] is 24.2%; in experiment [2] it was -1.85%; in experiment [3], -8.2%; in experiment [4], 12.7%; in experiment [5], -7.7%; in experiment [6] it was -3.75%.
With `CN1C2CCC1[C@@H](COC(=O)c1ccccc1)[C@@H](O)C2` (stereo partly drawn), the growth inhibition in experiment [1] was -9.15%; in experiment [2], -14.6%; in experiment [3] it was -15.6%; in experiment [4], -27.4%; in experiment [5], -3.55%; in experiment [6], -61%.
Take `CCCCCCCCCCCCCCCC(=O)OCC1OC(OC)C2NP(=O)(N(CCCl)CCCl)OC1C2O` (stereo not drawn): the growth inhibition in experiment [1] was 35.4%; in experiment [2], -13.3%; in experiment [3] it was -40.4%; in experiment [4], -20.9%; in experiment [5], 66.7%; in experiment [6], 73% (active).
For `CC(=O)Nc1ccc(-c2ccccc2)cc1`, the growth inhibition in experiment [1] is 39.7%; in experiment [2], 24.8%; in experiment [3], 46.6%; in experiment [4], 17.9%; in experiment [5], -0.5%; in experiment [6], 32.9%.
Take `NC1CC(O)C(O)CC1c1ccc2c(c1)OCO2` (stereo not drawn): the growth inhibition in experiment [1] is -26.5%; in experiment [2], -4.45%; in experiment [3] it was -15.9%; in experiment [4], -13.9%; in experiment [5], 6.9%; in experiment [6], -17.2%.
Regarding `CCOP(=O)(CCN(C)C)OCC`, the growth inhibition in experiment [1] was -6.45%; in experiment [2], 3.55%; in experiment [3] it was -4.4%; in experiment [4], -27.7%; in experiment [5], -7.9%; in experiment [6], -0.45%.
Turning to `CC1OC(OC2C(O)C(O)C(O)C(O)C2O)C(N)CC1N=C(N)C(=O)O` (stereo not drawn), the growth inhibition in experiment [1] is 12.5%; in experiment [2], 3.6%; in experiment [3] it was -18.1%; in experiment [4], -34.5%; in experiment [5], -0.35%; in experiment [6], 23.6%.
Take `[N-]=[N+]=CC(=O)c1ccc(Cl)cc1`: the growth inhibition in experiment [1] was 34.5%; in experiment [2] it was 28.4%; in experiment [3] it was 14%; in experiment [4], -16.5%; in experiment [5], 50.1%; in experiment [6] it was 52.2%.
`CCC1(O)CC(OC2CC(N(C)C)C(OC3CC(O)C(OC4CCC(=O)C(C)O4)C(C)O3)C(C)O2)c2c(cc3c(c2O)C(=O)c2c(O)ccc(O)c2C3=O)C1C(=O)OC` (stereo not drawn): the growth inhibition is 88.8% (active) in experiment [1]; 90.9% (active) in experiment [2]; 90.5% (active) in experiment [3]; 88.4% (active) in experiment [4]; 90% (active) in experiment [5]; 89% (active) in experiment [6].
`CCC(=O)[O][Sn]([CH3])([CH3])[O][Sn]([CH3])([CH3])[O]C(=O)CC`: the growth inhibition is -2.55% in experiment [1]; 18.1% in experiment [2]; -28.8% in experiment [3]; 11.8% in experiment [4]; -16.9% in experiment [5]; 3.25% in experiment [6].
Turning to `CCC1(O)N=C(c2ccccc2)c2ccccc2-n2cccc21` (stereo not drawn), the growth inhibition in experiment [1] was 1.7%; in experiment [2], 4.25%; in experiment [3] it was 8.65%; in experiment [4] it was 0.55%; in experiment [5], 2.2%; in experiment [6], 6.5%.
For the compound `Cn1nnc(C(N)=O)n1`, the growth inhibition in experiment [1] was -9.65%; in experiment [2] it was -15.2%; in experiment [3], -15.8%; in experiment [4] it was -12.8%; in experiment [5], -4.2%; in experiment [6], -18.8%.
For `CCCCOC(N)=O`, the growth inhibition in experiment [1] was -34.6%; in experiment [2], -11.6%; in experiment [3], 29.4%; in experiment [4] it was -19.9%; in experiment [5] it was 0.1%; in experiment [6], 0.3%.
`Oc1cc(N2CC2)c(O)cc1N1CC1`: the growth inhibition in experiment [1] was 12.8%; in experiment [2], 13.9%; in experiment [3] it was 11.2%; in experiment [4], -42.6%; in experiment [5], -1.75%; in experiment [6] it was 11.4%.
As for `Clc1cccc(Cl)c1NC1=NCCS1`, the growth inhibition was -11.7% in experiment [1]; -20.8% in experiment [2]; 12.7% in experiment [3]; 6.1% in experiment [4]; -2.25% in experiment [5]; 6.45% in experiment [6].
Regarding `CC1OC(OC2CCC3(C=O)C4CCC5(C)C(C6=CC(=O)OC6)CCC5(O)C4CCC3(O)C2)C(O)C(O)C1O` (stereo not drawn), the growth inhibition in experiment [1] is 14.3%; in experiment [2], -8.35%; in experiment [3], -5.65%; in experiment [4] it was 13.5%; in experiment [5] it was -9.15%; in experiment [6], -4.3%.
On to `NC(=O)C(Cl)c1ccccc1` (stereo not drawn), for which the growth inhibition in experiment [1] was -17.2%; in experiment [2], -25.9%; in experiment [3] it was -24.8%; in experiment [4], -23.6%; in experiment [5] it was -23.9%; in experiment [6], -9.15%.
Consider `CC(N)C(=O)c1ccccc1` (stereo not drawn), for which the growth inhibition in experiment [1] was -2.75%; in experiment [2] it was 5.2%; in experiment [3], 6.9%; in experiment [4] it was -38.2%; in experiment [5], 15.3%; in experiment [6], 1.25%.
For the compound `c1ccc(N=Nc2ccccc2)cc1`, the growth inhibition in experiment [1] is -1.25%; in experiment [2] it was -7.5%; in experiment [3] it was -4.2%; in experiment [4] it was -9.55%; in experiment [5], -5.15%; in experiment [6] it was 24.6%.
`O=P(N1CCCCCC1)(N1CC1)N1CC1`: the growth inhibition is -2.15% in experiment [1]; 11% in experiment [2]; -11.4% in experiment [3]; 3.95% in experiment [4]; -3.25% in experiment [5]; 6.35% in experiment [6].
Consider `CN1CN(c2ccccc2)C2(CCN(CCc3cc4ccccc4o3)CC2)C1=O`, for which the growth inhibition in experiment [1] was -30.9%; in experiment [2], -10.1%; in experiment [3], -12.8%; in experiment [4], -28.9%; in experiment [5], 3.4%; in experiment [6], -22.2%.
In the case of `CCOP(=O)(CC(=O)c1cc2ccccc2[nH]1)OCC`, the growth inhibition in experiment [1] was -3.5%; in experiment [2], 12.6%; in experiment [3], -2.1%; in experiment [4], 1.2%; in experiment [5], -8.1%; in experiment [6] it was -19.8%.
In the case of `O=C(CC(O)C(Cl)(Cl)Cl)CC(O)C(Cl)(Cl)Cl` (stereo not drawn), the growth inhibition is 15% in experiment [1]; -0.7% in experiment [2]; 10.2% in experiment [3]; 18% in experiment [4]; 20.4% in experiment [5]; 13.4% in experiment [6].
On to `CC(Oc1ccc(-c2ccccc2)cc1)C(=O)O` (stereo not drawn), for which the growth inhibition in experiment [1] was -14.8%; in experiment [2], -1.25%; in experiment [3], -9.25%; in experiment [4] it was -4.8%; in experiment [5], -13.1%; in experiment [6] it was -23.4%.
As to `CSP(=S)(SC)SC(C)C`, the growth inhibition was 19% in experiment [1]; 1.65% in experiment [2]; 24.1% in experiment [3]; 27.2% in experiment [4]; 6.5% in experiment [5]; -4.45% in experiment [6].
For the compound `COc1cc(O)c([N+](=O)[O-])cc1[N+](=O)[O-]`, the growth inhibition in experiment [1] was -6.4%; in experiment [2], 0.35%; in experiment [3], -2.9%; in experiment [4], 0%; in experiment [5], 18.9%; in experiment [6], 5.05%.
For `N#CC(C#N)=Cc1ccccc1C(=O)O`, the growth inhibition is 14.9% in experiment [1]; 11.3% in experiment [2]; -12.3% in experiment [3]; 14.7% in experiment [4]; 7.15% in experiment [5]; -4.1% in experiment [6].
With `CC(=O)CP(=O)(O)O`, the growth inhibition in experiment [1] was 23.3%; in experiment [2], -11.6%; in experiment [3], -0.15%; in experiment [4], -55.9%; in experiment [5] it was 10.1%; in experiment [6] it was -6.35%.
With `S=P(NCc1cccc(CNP(=S)(N2CC2)N2CC2)c1)(N1CC1)N1CC1`, the growth inhibition was 24.4% in experiment [1]; -0.2% in experiment [2]; 16.2% in experiment [3]; 7.8% in experiment [4]; -1.6% in experiment [5]; 9.4% in experiment [6].
Turning to `NC(=O)Nc1ccc([As](O)O)cc1`, the growth inhibition was 11.3% in experiment [1]; -2.4% in experiment [2]; -0.45% in experiment [3]; 11.8% in experiment [4]; -20% in experiment [5]; 15% in experiment [6].
As for `Cc1cc(C)c(C#N)c(SSC(Cl)(Cl)Cl)n1`, the growth inhibition in experiment [1] is 5.75%; in experiment [2] it was 18.9%; in experiment [3], 59.2%; in experiment [4] it was 15.1%; in experiment [5] it was 61.9%; in experiment [6], 40.9%.
Consider `CC(=O)c1cn(Cc2ccccc2)c2ccccc12`, for which the growth inhibition in experiment [1] was 5.75%; in experiment [2] it was -14.2%; in experiment [3] it was -6.7%; in experiment [4], -73.5%; in experiment [5], -19.6%; in experiment [6], -2.9%.
Consider `NC(Cc1ccccc1)c1nn[nH]n1` (stereo not drawn), for which the growth inhibition in experiment [1] was -10.2%; in experiment [2], -19.1%; in experiment [3], -35.6%; in experiment [4], -40.6%; in experiment [5], -17.4%; in experiment [6], -19.3%.
As to `COP(=O)(OC)C(O)C(Br)(Br)Br` (stereo not drawn), the growth inhibition in experiment [1] is 28.6%; in experiment [2], 23.1%; in experiment [3], 45.2%; in experiment [4] it was 34.8%; in experiment [5], 11.7%; in experiment [6] it was 23.8%.
In the case of `CC(C)(C)N1OC1c1cccc(Cl)c1` (stereo not drawn), the growth inhibition in experiment [1] is 29.6%; in experiment [2], 29.4%; in experiment [3], 10.8%; in experiment [4], 11.9%; in experiment [5], -2.85%; in experiment [6], 36.5%.
Turning to `CC1=NCCc2c1[nH]c1cc(O)ccc21`, the growth inhibition in experiment [1] was 6.65%; in experiment [2], -28.1%; in experiment [3] it was -12.6%; in experiment [4], -3.85%; in experiment [5], -15.6%; in experiment [6], 4%.
Regarding `CCOC(=O)OC1(c2ccccc2)CCN(C)CC1`, the growth inhibition in experiment [1] was -12.2%; in experiment [2], 5.75%; in experiment [3], -4.55%; in experiment [4], 34.3%; in experiment [5], 21.4%; in experiment [6], 21.4%.
As to `Cc1ncc(C)[n+]2c(C)csc12`, the growth inhibition in experiment [1] was 5%; in experiment [2] it was -7.95%; in experiment [3], -5.05%; in experiment [4], -0.4%; in experiment [5], -0.9%; in experiment [6] it was -23.4%.
